These results are taken from PubChem BioAssay (Tox21).

Inconclusive results are not listed. A call without a number means that no potency is given here. Unmarked numbers belong to inactive results. Active and inactive are the calls of the source. Calls follow the shape of the dose curve; as a rule, active = well fitted inhibition curve with a large enough effect in the repeat runs; inconclusive = weak or mixed curves; inactive = flat fitted curve, though single readings scatter.

This experiment is described as follows: qHTS assay to identify small molecule HDAC inhibitors (AID 1259364). Also: top concentration of the series differs between compounds; nearly all actives have a fitted effect of over 45% in size. The settings on record: HCT-116 HDAC-Glo I/II luminescence, 2 h; series mostly up to 92.4 µM. An excerpt: U.S. Tox21 Program National Center for Advancing Translational Sciences [NCATS] NIH Chemical Genomics Center [NCGC] U.S. Environmental Protection Agency [EPA] National Institutes of Environmental Health Sciences [NIEHS] National Toxicology Program [NTP] U.S. Food and Drug Administration [FDA] Tox21 Assay Overview: Histone deacetylases (HDACs) are a group of epigenetic enzymes that regulate gene expression by histone deacetylation. HDACs are capable of introducing epigenetic modifications and such aberrations contribute to the onset and progression of several human diseases, thus making HDACs a popular therapeutic target. For identifying endogenous class I/II HDAC inhibitors a homogenous, luminogenic HDAC I/II cell based assay was used to measure the relative activity of class I and II HDACs from cells. Wild type HCT-116 cells were used to screen Tox21 libraries for identifying class I/II HDAC inhibitors.
Tox21 Assay Protocol Summary: HCT-116 cells were dispensed at 1,500 per well in 5uL of culture medium into white solid bottom 1536-well plates (Greiner Bio-One, Monroe, NC) using a Multidrop Combi (Thermo Scientific, Waltham, MA) dispenser. The assay plates were incubated at 37 C and 5% CO2 for an overnight, and then 23nL of compounds dissolved in DMSO and positive control were transferred using a Pintool station (Wako, San Diego, CA). The assay plates were incubated at 37C and 5% CO2 for 2hr. After compound treatment, 4uL of HDAC-Glo reagent (Promega Corporation, Madison, WI) was added to each well of the assay plates using Flying Reagent Dispenser (FRD, Aurora Discovery, San Diego, CA) and incubated the assay plates at room temperature for 30min. The luminescence signal was quantified using a ViewLux plate reader (Perkin Elmer, Shelton, CT).
(In general: In qHTS, concentration-response curves come from the screen itself.)
Regarding `CCCN[C@H]1CCc2nc(N)sc2C1`, the Potency entry is “inactive”.
In the case of `O=C(O[C@@H]1Cc2c(O)cc(O)cc2O[C@@H]1c1cc(O)c(O)c(O)c1)c1cc(O)c(O)c(O)c1`, the Potency entry was “inactive”.
The same measure, in the same setting: then `Nc1nc2ccccc2[nH]1`, with “inactive”; and `CCCCOCCOC(=O)c1ccccc1C(=O)OCCOCCCC`, with “inactive”; and `Cc1occc(=O)c1OC(=O)C(C)C`, with “inactive”.
On the same count and under the same terms, then `CC(=O)OCCOCCOCCOC(C)=O`, with “inactive”; and `NC12CC3CC(CC(C3)C1)C2`, with “inactive”; and `CC(C)(C)c1ccccc1`, with “inactive”.
Consider `Clc1ccc2c(c1)C(N1CCNCC1)=Nc1ccccc1O2`, for which the Potency entry was “inactive”.
With `O=C(O)c1cccc(C(=O)O)c1`, the Potency result is “inactive”.
Still for that read-out and setting: the same measure for `CC[C@]1(O)C[C@@H]2CN(CCc3c([nH]c4ccccc34)[C@@](C(=O)OC)(c3cc4c(cc3OC)N(C)[C@H]3[C@@](O)(C(=O)OC)[C@H](OC(C)=O)[C@]5(CC)C=CCN6CC[C@]43[C@@H]65)C2)C1`: “inactive”; for `CC(C)(C)NC(=O)[C@@H]1CN(Cc2cccnc2)CCN1C[C@@H](O)C[C@@H](Cc1ccccc1)C(=O)N[C@H]1c2ccccc2C[C@H]1O`: “inactive”; for `CCOC(=O)C(C)C(C)=O` (stereo not given): “inactive”.
As for `O=c1n(CC2CO2)c(=O)n(CC2CO2)c(=O)n1CC1CO1` (stereo not given), the Potency entry was “inactive”.
For `Cc1cc(C(C)(C)C)c(O)c(C(C)(C)C)c1`, the Potency entry is “inactive”.
With `C=CC(=O)OCCCCCCOC(=O)C=C`, the Potency result is “inactive”.
As to `NC(N)=Nc1nc(CSCC/C(N)=N/S(N)(=O)=O)cs1`, the Potency result was “inactive”.
Turning to `Cc1scc2c1N(C(=O)CN1CCN(C)CC1)c1ccccc1NC2=O`, the Potency entry is “inactive”.
Take `O=C(O)CCc1ccccc1`: the Potency entry is “inactive”.
In the case of `O=C1NCC2(CCN(CCc3ccccc3)CC2)O1`, the Potency entry is “inactive”.
Consider `OCCN1CCNCC1`, for which the Potency result is “inactive”.
The same measure, in the same setting: the same measure for `Oc1ccc(Cl)cc1Cc1cc(Cl)ccc1O`: “inactive”; for `CC(C)(C)c1cc(C(C)(C)C)c(O)c(C(C)(C)C)c1`: “inactive”; for `Nc1cc(Cl)c(-c2cc(Cl)c(N)cc2Cl)cc1Cl`: “inactive”.
For the compound `C[N+]1([O-])CCOCC1`, the Potency entry is “inactive”.
On to `CCCCC/C=C/CC1CC(=O)OC1=O` (stereo not given), for which the Potency result was “inactive”.
For `c1ccc2c(c1)-c1cccc3c1c-2cc1ccccc13`, the Potency result is “inactive”.
In the case of `CCCNC(C)C(=O)Nc1ccccc1C` (stereo not given), the Potency result is “inactive”.
Regarding `Nc1nc(=S)c2[nH]cnc2[nH]1`, the Potency entry was “inactive”.
Same read-out and setting: then `c1cc(C(c2ccc(OCC3CO3)cc2)C(c2ccc(OCC3CO3)cc2)c2ccc(OCC3CO3)cc2)ccc1OCC1CO1` (stereo not given), with “inactive”.
Take `c1ccc2n[nH]nc2c1`: the Potency result was “inactive”.
Still for that read-out and setting: then `COc1ccc(Cc2cnc(N)nc2N)cc1OC`, with “inactive”.
As to `CCc1cc(C(C)(C)C)c(O)c(C(C)(C)C)c1`, the Potency result is “inactive”.
As to `COc1ccc(COC(C)=O)cc1`, the Potency result was “inactive”.
On to `Cc1cccc2n[nH]nc12`, for which the Potency entry is “inactive”.
`OCC(CO)N[C@H]1C[C@](O)(CO)[C@@H](O)[C@H](O)[C@H]1O`: the Potency result was “inactive”.
On to `CCCCCCCCCCCCCC[P+](CCCC)(CCCC)CCCC`, for which the Potency result was “inactive”.
Consider `CCOc1ccc2c(c1)C(C)=CC(C)(C)N2`, for which the Potency result is “inactive”.
For the compound `O`, the Potency result was “inactive”.
In the case of `NC(Cc1ccc(Cl)cc1)C(=O)O` (stereo not given), the activity change, negative = inhibition is -0.367% [at 0.349 µM].
